# High-throughput results as filed in PubChem.
# Only some compounds are listed: those with a hit (about 6.5% of all), similar ones and a draw of the others.
# Lassa entry inh – inhibitors of Lassa virus binding or cell entry | Lassa virus pseudotype entry inhibition, cell reporter | Potency, µM (top dose mostly 37.9 µM), without a hit: top-dose activity change, negative = inhibition, most hits filed as inhibitors | actives 1.2% (n = 300,000); calls by dose curve; tested in HEK293 cells; also: potency is read from the fitted curve at half-maximal effect; nearly all actives have a fitted effect of over 50% in size
# FMDV inh – antivirals against foot and mouth disease virus. FMDV antiviral cell-based qHTS. Potency, µM (titrated, usually from 57.9 µM), for inactives: at the highest dose activity change, negative = inhibition, actives largely listed as inhibitors. actives 1.2% (n = 410,000); calls by dose curve; tested in HEK293T cells; also: read-out not given here; potency is read from the fitted curve at half-maximal effect; nearly all actives have a fitted effect of over 45% in size
# Marburg entry inh – Marburg virus entry inhibition; AID 540276; Potency, µM (series often up to 37.8 µM), without a hit: top-dose activity change, negative = inhibition, actives largely listed as inhibitors; actives 1.8% (n = 300,000); Marburg virus pseudotyped entry inhibition, cell reporter; calls by dose curve; tested in HEK293 cells; also: potency is read from the fitted curve at half-maximal effect
# HCMV inh – human cytomegalovirus inhibition. HFF cells, HCMV-luciferase reporter, 72 h; active compounds read low. activity change, negative = inhibition, % at 57.5 µM. actives 4.5% (n = 410,000). AID 1259415; in the data active = activity change below about -60%; inconclusive = no clear call, values can overlap the other calls; inactive = above about -39%
#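 Luciferase read-out from HCMV-luciferase-infected HFFs (MOI 1 PFU/cell) 72 h post infection at 37C; compounds added after 16 h cell attachment; activity normalized between buffer-only basal and Salinomycin (10uM) inhibitor controls.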
# VACV Venus inh – vaccinia inhibition (Venus reporter); Potency, µM (doses to about 36.5 µM), for inactives: at the top dose activity change, negative = inhibition, most hits filed as inhibitors; actives 0.46% (n = 330,000); Vaccinia virus Venus reporter expression, fluorescence; AID 720580; calls by dose curve; tested in A549 cells; also: potency is read from the fitted curve at half-maximal effect; nearly all actives have a fitted effect of over 30% in size
# VACV mCherry inh – vaccinia inhibition (mCherry reporter); Vaccinia virus mCherry reporter infection, fluorescence; Potency, µM (highest dose often 36.5 µM), inactives show at the top dose activity change, negative = inhibition, most hits filed as inhibitors; actives 0.63% (n = 310,000); AID 720579; calls by dose curve; tested in A549 cells; also: potency is read from the fitted curve at half-maximal effect; nearly all actives have a fitted effect of over 35% in size
# * hit, by the source's call; i = inactive; ? = inconclusive; / = not tested or not shown; [ ] = another dose, or the depositor's remark. % is scaled to controls: 0 for no effect and ±100 for the full control effect.
SMILES,Lassa entry inh,FMDV inh,Marburg entry inh,HCMV inh,VACV Venus inh,VACV mCherry inh
Cc1cc(N2CC(C)OC(C)C2)n2cc(-c3ccccc3)nc2n1 (centres undefined),-4.1%,3.8%,5.4%[46.1 µM],-98.5*,-2.2%,i
COc1cc(=O)n2c(c1C(=O)NCc1nccs1)CCN(Cc1ccccc1F)CC2,/,-7.7%,/,/,-16.7%,-5.3%
O=C(c1cccc(S(=O)(=O)NCc2ccccc2)c1)N1CCCCC1,1.4%,20.7%,1.5%,-8.3,-9.8%,-14.7%
COc1cccc(/C=C/C(=O)c2ccc(NS(=O)(=O)c3ccc(C)cc3)cc2)c1,?,-24.3%,?,-69.9*,?,?
CCCCN1C(=O)C(=O)N(CC(=O)c2ccc3c(c2)CCCC3)C1=O,/,-13.5%,/,9.6,/,/
Cc1cc(-c2ccc(S(=O)(=O)Nc3ccc(Cl)cc3)cc2)on1,-16.5%[46.1 µM],17.4%,/,0.0,-26.6%,-5.3%
Cc1ccc(S(=O)(=O)N2CCC(C(=O)OCC(=O)N3CCC(C)CC3)CC2)cc1C,10.0%,-14.3%,2.8%,-24.8,-3.1%,i
CC1CCc2c(nc3sc4c(c3c2N)CCCC4)C1 (centres undefined),-27.3%[46.1 µM],-7.8%,11.2µM*,?,?,-20.2%
CCn1nc(C)c(CNC(=O)c2cc(COc3cncc(Cl)c3)on2)c1C,/,1.1%,/,-63.6*,11.3%[7.34 µM],-6.9%[7.34 µM]
Cc1cc2oc(C(=O)Nc3ccc(S(=O)(=O)N4CCC(C)CC4)cc3)cc(=O)c2cc1C,4.3%[46.1 µM],-18.9%,21.2%[46.1 µM],16.1,-6.6%,-19.1%
CCOC(=O)C1(Cc2cccc(OC)c2)CCN(C/C=C/c2ccccc2)CC1,?,?,7.94µM*,-38.5,-22.4%,-23.9%
Cc1ccc(C(=O)NCC(=O)Nc2ccncc2)cc1C,-14.8%[46.1 µM],-16.7%,16.5%[46.1 µM],-73.8*,-1.0%,-14.3%
CN(C)c1ccc(/C=C/c2c(F)cnc3ccccc23)cc1,/,/,/,/,-14.1%,6.9%
CCOC(=O)C1CCCN(C(=O)c2cc3c(Cl)nc4ccccc4c3s2)C1 (centres undefined),9.1%[46.1 µM],?,8.3%[46.1 µM],-76.7*,-15.0%,-11.2%
COc1ccc(N(Cc2cccs2)C(=O)COc2cccc(C)c2C)cc1,?,-23.0%,?,?,-7.1%,-12.2%
O=C(N=c1ccn(-c2nc3ccccc3nc2NS(=O)(=O)c2ccccc2)cc1)c1cccs1,3.2%,0.4%,?,-12.3,-8.5%,-13.7%
Cn1c(=O)cc(SCC(=O)NCCc2ccc(Cl)cc2)c2cc(Cl)ccc21,9.2%[46.1 µM],-17.4%,?,11.5,-11.1%,-19.7%
C#CC(=O)N(c1ccc(OC)cc1OC)C(C(=O)NC1CCCC1)c1cccs1 (centres undefined),?,?,?,-99.5*,10µM*,10µM*
COc1ccc(N(C(=O)c2ccccc2C)S(=O)(=O)c2ccc(C)cc2)cc1,?,2.3%,/,-20.0,-9.9%,-20.1%
N#CCCN1CCN(C(=S)c2ccc(-c3ccc(Cl)c(Cl)c3)o2)CC1,20µM*,7.1%,14.1µM*,6.9,?,/
Cn1nccc1C(=O)N1CCOCC1,/,-5.2%,/,28.3,/,/
C=CC[C@@H](CC(=O)N[C@@H](CO)Cc1ccccc1)C(=O)N[C@@H](COC(=O)[C@@H](CC=C)CC(=O)OC(C)(C)C)Cc1c[nH]c2ccccc12,/,-8.7%,/,12.9,?,-12.5%
Cc1ccccc1CN1CCN(c2ccc(S(=O)(=O)N3CCCC3)cn2)CC1,?,?,?,-63.7*,-10.6%,-22.3%
COc1ccc(S(=O)(=O)N2CCOC2CNC(=O)C(=O)NCCc2c[nH]c3ccccc23)cc1 (centres undefined),?,22.4µM*,-10.3%,-1.9,-18.3%,-10.1%
COc1cccc(C(=O)Nc2nnc(SCC(=O)NC3CC3)s2)c1,-22.3%,41.3%,-26.5%,71.0,-5.0%,i
COc1ccccc1N1CCN(C(=O)Cn2ncc3c2-c2cc(C)ccc2OC3)CC1,/,-22.1%,1.9%[46.1 µM],-39.1,-5.4%,-12.3%
Cn1c(=O)c([N+](=O)[O-])c(Cl)c2ccccc21,?,14.1µM*,?,-70.8*,-4.2%,-13.7%
O=C(CN1c2ccccc2Sc2ccccc21)N/N=C/c1ccc([N+](=O)[O-])cc1,?,-18.8%,8.91µM*,47.5,?,-25.2%
CCOC(=O)c1cc(C#N)c(N2CCNCC2)nc1C(F)(F)F,13.4%[46.1 µM],-2.3%,13.1%[46.1 µM],-23.6,0.0%,5.9%
COc1ccc(N(Cc2cccs2)C(=O)COc2cc(C)c(Cl)c(C)c2)cc1,-9.8%[46.1 µM],?,?,-98.7*,-4.1%,-13.5%
